# L3MBTL1 inh: blocks human L3MBTL1; 230,000 tested, 0.66% active; Q9Y468; AID 485360; AlphaScreen L3MBTL1–H3K9me1 peptide binding; Potency, µM (top dose mostly 57.1 µM), without a hit: at the top dose activity, negative = inhibition, hits mostly inhibitors; further: potency means the concentration at half of the fitted maximal effect; on the % scale 0 is the no-effect control and ±100 the full control effect; nearly all actives have a fitted effect of over 60% in size
#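 L3MBTL1 50 nM + b-AHA-H3(1-15)K9me1 75 nM, 30 min RT; compound added, 30 min RT; streptavidin donor/Ni-chelate acceptor beads 10 ug/mL each final, 30 min RT dark; AlphaScreen read.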
# JMJD2A Tudor inh: JMJD2A Tudor domain (human) inhibition; O75164; AlphaScreen JMJD2A-Tudor / H3K4me3 peptide binding; Potency, µM (highest dose often 114 µM), for inactives: at the top dose activity change, negative = inhibition, usual class: inhibitors; 390,000 tested, 4.4% active; AID 504339; further: potency means the concentration at half of the fitted maximal effect; on the % scale 0 is the no-effect control and ±100 the full control effect; nearly all actives have a fitted effect of over 50% in size
# HP1b binding inh: blocks HP1-beta chromodomain binding to methylated histone tails; P83916; AlphaScreen HP1-beta / biotin-H3K9me3 peptide binding; Potency, µM (top dose mostly 114 µM), inactives show at the top dose activity change, negative = inhibition, usual class: inhibitors; 390,000 tested, 0.56% active; AID 540317; further: potency means the concentration at half of the fitted maximal effect; nearly all actives have a fitted effect of over 70% in size
# Target sequence (P83916 whole entry, looked up): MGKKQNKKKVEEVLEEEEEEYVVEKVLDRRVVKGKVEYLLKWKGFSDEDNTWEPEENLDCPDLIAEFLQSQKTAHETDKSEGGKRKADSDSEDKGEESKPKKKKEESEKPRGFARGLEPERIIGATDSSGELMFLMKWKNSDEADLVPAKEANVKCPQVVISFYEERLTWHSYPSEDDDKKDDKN
#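 AlphaScreen: HP1-beta (50 nM) preformed 30 min with biotin-H3(1-18)K9me3 peptide (50 nM) in PBS pH 7.4, 0.01% Tween-20. Compound added for 30 min at RT, then streptavidin donor/nickel chelate acceptor beads (10 ug/mL) for 30 min.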
# G9a block: inhibitors of human histone lysine methyltransferase G9a. Q96KQ7. G9a H3K9 monomethylation, AlphaScreen, 2 h. Potency, µM (series often up to 102 µM), without a hit: at the highest dose activity, negative = inhibition, usual class: inhibitors. 350,000 tested, 8.8% active. AID 504332; further: potency means the concentration at half of the fitted maximal effect; on the % scale 0 is the no-effect control and ±100 the full control effect; nearly all actives have a fitted effect of over 75% in size
# Target sequence (Q96KQ7 913-1193 limits assumed): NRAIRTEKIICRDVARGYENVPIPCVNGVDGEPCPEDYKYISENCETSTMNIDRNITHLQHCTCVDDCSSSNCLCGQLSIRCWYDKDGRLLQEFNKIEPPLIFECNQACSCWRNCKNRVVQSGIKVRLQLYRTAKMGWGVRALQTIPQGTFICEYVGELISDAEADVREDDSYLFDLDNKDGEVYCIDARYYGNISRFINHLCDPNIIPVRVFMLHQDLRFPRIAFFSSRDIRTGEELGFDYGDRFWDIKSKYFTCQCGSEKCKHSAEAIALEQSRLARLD
#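 Compounds were preincubated with 20 nM G9a for 15 min, after which biotinylated H3K9 peptide (500 nM) and SAM (20 uM) started a 2 h room-temperature reaction. Monomethylated product was quantified by antibody-based AlphaScreen chemiluminescence.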
# PI5P4Ka inh: inhibitors of human PI5P4K alpha. PI5P4Kalpha enzyme, ADP-Glo luminescence, 60 min; active compounds read low. AID 652105. 330,000 tested, 1.2% active. max response, %. P48426; active means max response of -50% or lower; inconclusive means between -30% and -50%; inactive means -30% or higher; further: value at the top dose of about 77 µM; on the % scale 0 is the no-effect control and ±100 the full control effect
#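 qHTS, 1536-well: enzyme/substrate mix, compound by pin tool, 5 microM ATP final; RT 60 min; ADP-Glo reagents 1 (45 min) then 2 (30 min); luminescence.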
# BAZ2B inh: inhibitors of human BAZ2B bromodomain. AlphaScreen BAZ2B-H3K14Ac peptide displacement. Potency, µM (series often up to 114 µM), for inactives: at the top dose activity change, negative = inhibition, actives largely listed as inhibitors. 360,000 tested, 4.4% active. AID 504333; further: potency means the concentration at half of the fitted maximal effect; on the % scale 0 is the no-effect control and ±100 the full control effect; nearly all actives have a fitted effect of over 60% in size
#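 AlphaScreen displacement of biotin-H3(5-23)K14Ac peptide (50 nM final) from BAZ2B (50 nM final) in PBS pH 7.4, 0.01% Tween-20; complex preformed 30 min RT, then compounds (top 110 uM) 30 min RT, beads 20 min dark.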
# Starred values were filed as active, the others as inactive; u = inconclusive; x = no result shown; ! = a repeat was not active; [ ] = remark or other dose. The list is not random: actives were taken first. Their share in the collection is about 11%. Unless noted, the call rests on the fitted dose curve; in most records, active means well fitted inhibition curve with a large enough effect; inconclusive means small, poorly fitted or top-dose-only effect; inactive means no such curve, though single readings can be large or run the other way.
SMILES,L3MBTL1 inh,JMJD2A Tudor inh,HP1b binding inh,G9a block,PI5P4Ka inh,BAZ2B inh
CCN1CCCC1CNC(=S)Nc1ccc(C(C)=O)cc1 (centres undefined),-9%,-30%,16%,40µM*,-14,-27%
COc1ccc(C2C(C(=O)Nc3ccccc3)=C(C)Nc3nc(-c4ccccc4Cl)nn32)cc1OC (centres undefined),x,-15%,16%,u,x,-3%
Cc1cc(C)c(OCCCCN2CCC(C)CC2)c(Br)c1,x,5µM*,u,-47%,-4,u
COc1ccc(Cl)cc1NC(=S)Nc1ccccc1C,1%,14µM*,-2%,x,1,-3%
N#Cc1nc(Nc2ccccc2)nc(NC2CCCC2)n1,x,-7%,x,x,x,x
CN(C)c1ccc(/C=N/Nc2nncc3ccccc23)cc1,-3%,-20%,45%,28µM*,2,-3%
CCOC(=O)C1CCN(C(=O)c2cc3ccc4cccnc4c3[nH]2)CC1,x,-15%,29%,-24%[59 µM],x,6%[57.1 µM]
CCn1nc(C)cc1-c1n[nH]c(=S)n1N,x,8.9µM*,u,2.8µM*,3,u
COc1ccc(C(=O)/C=C/c2cccc(OCc3ccccc3)c2)cc1CSCC(=O)O,x,50µM*,-31%,x,-14,45µM*
COc1cccc(C2c3c(oc4cc(C)cc(C)c4c3=O)C(=O)N2CCc2ccc(OC)c(OC)c2)c1 (centres undefined),x,1%,33%,u,x,0%
Cn1/c(=N/N=C/c2ccccn2)sc2ccccc21,u,89µM*,u,u,-8,u
Cc1cc(C)c2[nH]c(=S)cc(C)c2c1,x,-3%[57.1 µM],11%,3.5µM*,-5,-8%
COc1ccc(CNc2ccccc2C(=O)NCc2ccccc2)cc1COc1ccc(NC(C)=O)cc1,x,u,10%,x,x,x
O=C(NNC(=S)Nc1ccccc1Cl)c1ccccc1,x,-16%,10%,x,4,2%
Cc1cc(C)n(CC(=O)N2CCCC(N3CCN(Cc4ccc5c(c4)OCO5)CC3)C2)n1 (centres undefined),x,-15%,8%,79µM*,1,-3%
COc1ccc2c(c1)-c1c(sn(-c3ccc(OC)c(OC)c3)c1=S)C(C)(C)N2,u,35µM*,-81%,10µM*,5,10µM*
CC(=O)Oc1c(Sc2ccccc2[N+](=O)[O-])c(C)nn1C(C)(C)C,u,u,-18%,45µM*,0,u
O=C(NNc1ccccc1Br)C(O)(c1cccc(C(F)(F)F)c1)c1cccc(C(F)(F)F)c1,-2%,-30%,-2%,u,-6,-1%
COc1cc(Cl)c(NS(=O)(=O)c2ccc3[nH]c(=O)ccc3c2)c(OC)c1,x,-14%,14%[57 µM],-2%[59 µM],x,2%
COc1cc(OC)c2c(c1C(CCN1CCCC1)c1ccc(N(C)C)cc1)OC(=O)CC2c1ccc(N(C)C)cc1 (centres undefined),x,16µM*,u,x,x,x
S=c1[nH]nc(-c2ccc3ccccc3n2)n1-c1ccc(Cl)cc1,-8%,u,13%,u,-4,4%
CCOc1cccc(C(=O)NC(=S)Nc2ccc(Cl)cc2C(=O)O)c1,x,u,u,40µM*,-60*,-7%
Cc1cs/c(=N\N=C\c2ccccc2)n1Cc1ccco1,u,35µM*,u,14µM*,12,13µM*
O=C(O)c1cc(N2CCCC2)ccn1,x,3.2µM*,-5%,x,1,x
C=CCOc1ccc(C2NC(=S)NC3=C2CCc2ccccc23)cc1 (centres undefined),-1%,u,0%,22µM*,7,u
SMILES,L3MBTL1 inh,JMJD2A Tudor inh,HP1b binding inh,G9a block,PI5P4Ka inh,BAZ2B inh
CCOC(=O)N1CCN(S(=O)(=O)c2ccc(C(=O)NNc3nc4ccc(Cl)cc4s3)cc2)CC1,-5%,-25%,23%,79µM*,-24,-6%
CC(=O)OC1C[C@]2(C)C(C(C)=O)CCC2C2CCC3=CC(=O)CC[C@@]3(C)C12 (some centres undefined),x,x,x,-29%[2.33 µM],x,x
CC1(C)SC2C(NC(=O)Cc3ccccc3)C(=O)N2C1C(=O)O (centres undefined),x,x,x,-4%[2.33 µM],x,x
COc1cccc(/C=N/N2C(=O)CSC2=S)c1O,25µM*,10µM*,u,8.9µM*,-55*,3.2µM*
COc1ccc(N2CCN(c3nc(Cl)nc(Nc4ccc(F)cc4)n3)CC2)cc1,-6%,-11%,30%,10µM*,14,u
O=C(CN1CCN(c2ncccn2)CC1)NCc1ccccc1,x,-13%,37%,56µM*,-4,10%
COc1ccc(CCNC(=O)Cn2c(=O)n(-c3ccc(OC)c(OC)c3)c(=O)c3ccccc32)cc1OC,x,-8%,18%,0%[59 µM],x,-6%
CC(C)(C)c1n[nH]c(=S)n(N)c1=O,3%,5µM*,-22%,9%[12.7 µM],x,u
CCOC(=O)c1cccc(NC(=O)CSc2ncc3c(n2)-c2ccccc2N(C)S3(=O)=O)c1,x,4%,28%,1%[59 µM],x,0%
CCCCOc1ccc(C2c3c(oc4ccc(C)cc4c3=O)C(=O)N2CCCN(C)C)cc1OCC (centres undefined),x,-23%,5%,-36%[59 µM],x,-24%
Cc1cc(C)nc(Nc2nc(-c3ccccc3)cs2)n1,-2%,-10%,21%,x,4,-2%
Cc1cccc(N2CCN(C(=O)c3ccc4[nH]c(C)c(C)c4c3)CC2)c1C,-26%,u,-38%,x,-3,x
NC(=O)CC[C@@H]1NC(=O)[C@@H]2CCCN2C(=O)c2cc([N+](=O)[O-])cc(I)c2NCCC[C@@H](C(=O)NC(CC(=O)O)C(N)=O)NC1=O (some centres undefined),-12%,-12%,21%,u,-8,-3%
NS(=O)(=O)c1ccc(-c2ccc(/C=C3\C(=O)Nc4cc(Cl)ccc43)o2)cc1,-3%,-30%,10%,11µM*,u,56µM*
COc1ccc(N=c2nc(-c3ccc(C)cc3)n(-c3ccccc3)s2)cc1,x,-34%[57.1 µM],u,x,x,x
COc1ccc(CNC(=O)c2ccc(Br)o2)cc1,0%,0%,42%,20µM*,-5,1%
NC/C=C\C(=O)O,x,x,x,13µM*!,x,x
c1ccc2c(c1)ncn2Cc1nnc2sc(-c3ccc4c(c3)OCO4)nn12,-8%,-34%,u,x,-28,u
CCCCSCCCNC(=O)c1cn(CC)c2ccc(S(=O)(=O)N3CCCCCC3)cc2c1=O,x,-27%,27%,11%[59 µM],x,x
O=C(NCc1n[nH]c(=S)n1-c1ccc(Br)cc1)c1cccs1,x,25µM*,2%,10µM*,-1,-16%
